Assay outcomes deposited in PubChem by The Scripps Research Institute Molecular Screening Center.
The list is not random: actives were taken first. Their share in the collection is about 4.1%.
hgDAF-12 ag: hgDAF-12 agonism, primary luciferase screen; HEK293 GAL4-hgDAF12 UAS-luciferase reporter, agonist luminescence; normalized to butyrate control; activation, % at 6.8 µM; hit rate 1.8% among 370,000; AID 687014;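 active = activation above a cutoff set at the mean of all screened compounds plus 3 SD, cut at about 10% in these data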
DAX1 inh-1: inhibitors of human orphan nuclear receptor DAX1 (NR0B1); AID 504766; hit rate 0.99% among 340,000; HEK293 Gal4-DAX1 luciferase reporter, luminescence; P51843; inhibition, % at 6.75 µM;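 active = inhibition above the mean over all tested compounds plus 3 SD, cut at about 4.2% in these data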;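 also: inhibition shows as a rise in luminescence from relieved DAX1 repression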
Target sequence (P51843 207-470 limits assumed): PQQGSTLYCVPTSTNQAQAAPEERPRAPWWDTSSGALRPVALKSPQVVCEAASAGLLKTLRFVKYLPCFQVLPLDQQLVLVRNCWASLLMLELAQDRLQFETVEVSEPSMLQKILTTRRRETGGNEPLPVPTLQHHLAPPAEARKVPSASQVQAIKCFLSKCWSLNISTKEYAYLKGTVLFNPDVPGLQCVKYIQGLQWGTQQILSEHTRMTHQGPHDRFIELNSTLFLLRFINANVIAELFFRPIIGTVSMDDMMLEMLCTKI
hcDAF12 agonist: activates DAF-12 receptor from parasite H. contortus | AID 652067 | activation, % at 6.8 µM | hit rate 1.4% among 370,000 | HEK293 hcDAF-12 lit1-tk-luc reporter, luminescence; 0% DMSO, 100% Δ7-dafachronic acid;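 active = activation above the mean of all tested compounds plus 3 SD, cut at about 5.5% in these data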
ssDAF-12 act: S. stercoralis DAF-12 activation, primary screen; HEK293 ssDAF-12/GRIP1 lit1-tk-luc reporter, luminescence; % of 3 µM dafachronic acid response; activation, % at 6.8 µM; hit rate 1% among 370,000;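 active = activation above the mean over all tested compounds plus 3 SD, cut at about 0.9% in these data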
DAX1 inh-2: blocks DAX1 repression of SF-1 activated StAR promoter; HEK293T StAR-luciferase reporter, SF-1/DAX-1 repression relief; AID 652010; inhibition, % at 6.8 µM; hit rate 1.1% among 370,000;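 active = inhibition above the mean over all tested compounds plus 3 SD, cut at about 3.6% in these data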;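 also: higher inhibition means more luminescence from relief of DAX-1 repression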
Each line names hits and unclear results; the compound was inactive in the other large screens.

CC1CCCN(C(=O)COC(=O)C2CCN(S(=O)(=O)c3ccc4c(c3)OCCO4)CC2)C1 (stereo unspecified)	none
CCc1cccc(Nc2cc(C)nc3nc(C)nn23)c1	DAX1 inh-1 4.3
c1cncc(CSc2ccc(-c3ccc4c(c3)OCO4)nn2)c1	hcDAF12 agonist 5.6
CCCOC(=O)c1ccc(NC(=O)COC)cc1	none
O=Cc1ccc(-n2cc(C=O)c3ccccc32)cc1	none
O=C/C(=C\Nc1ccc(Br)cc1)c1nc2ccccc2o1	none
Cc1nc(N)[nH]c(=O)c1CCCNc1ccc(CCC2(CCl)OCCO2)cc1	hgDAF-12 ag 12.8
O=C(Nc1cnccn1)c1ccc(F)cc1Cl	none
COc1ccc(C(=O)O[C@@H]2CCC[C@@]3(C(=O)N(Cc4ccccc4)c4ccccc43)[C@H]2NC(=O)CCc2ccccc2)cc1OC	none (no result: DAX1 inh-1)
CCCCCN1CCCCC(NC(=O)Cc2ccccc2)C1=O (stereo unspecified)	none (no result: DAX1 inh-1)
O=c1oc2ccccc2cc1-c1cn2ccccc2n1	none
COC(=O)[C@@]12CCCCC=C1N(CCc1ccc(Cl)cc1)C(=O)[C@H]2CC(=O)NCc1ccc(C)o1	none (no result: DAX1 inh-1)
CCCc1cc(C(=O)Nc2cc(OC)ccc2OC)cs1	ssDAF-12 act 1.2
O=C(Nc1ccc(Cl)cc1Cl)c1cc2ccccc2o1	ssDAF-12 act 2.2
CC(=O)c1cccc(NC(=O)C2CCN(C(=O)c3ccc([N+](=O)[O-])cc3)CC2)c1	ssDAF-12 act 2.3
Cc1sc(N/N=C/c2ccco2)nc1-c1ccccc1	ssDAF-12 act 1.4
Cc1cccc(C(=O)Nc2nnc(-c3ccco3)o2)c1	none
N/C(=N\OC(=O)c1cccs1)c1cccc(Br)c1	none
Cc1cc(C)cc(NC(=O)C(Sc2ncnc3ccccc23)c2ccccc2)c1 (stereo unspecified)	hcDAF12 agonist 6.4
Cn1c(CNc2ccc(O)cc2)nc2ccccc21	none
CCCN1C(=O)C(=O)N(CC(=O)c2cc(C)n(C3CC3)c2C)C1=O	DAX1 inh-2 3.8
CCOC(=O)/C(C#N)=C\c1cc(C)n(-c2ccccc2)c1C	DAX1 inh-1 5.3
Cc1csc(Nc2ccc(C(=O)O)cc2)n1	none
COc1cc(Cl)c(CN2CCCC(CO)(Cc3cccc(Cl)c3)C2)cc1OC (stereo unspecified)	none
Cc1ccccc1C(=O)Nc1ccc2c(c1)OCCO2	hgDAF-12 ag 11.0, ssDAF-12 act 1.8
COc1ccc(-n2c(COc3ccc(Cl)cc3)nnc2SCC(=O)Nc2ccc(Oc3ccccc3)cc2)cc1	none (no result: DAX1 inh-1)
C[C@@H]1CN([C@@H](C)CO)S(=O)(=O)c2ccc(Br)cc2O[C@@H]1CN(C)Cc1ccc2c(c1)OCO2	none (no result: DAX1 inh-1)
CC(C)[C@H]1COc2c3ccccc3nn21	none (no result: DAX1 inh-1)
CCN(CC)CC#CCC(OC)(c1ccccc1)c1ccccc1	none
Cc1ccnc(N(C(=O)c2cccs2)C(=O)c2cccs2)c1	hgDAF-12 ag 13
CCCCn1nnc(N(C(=O)c2cccs2)C(=O)c2cccs2)n1	DAX1 inh-1 5.7
Cc1sc2nc3c4ccccc4c(NCc4ccco4)nn3c(=O)c2c1C	hgDAF-12 ag 14, hcDAF12 agonist 7.5
COc1ccc(S(=O)(=O)N2CCCCC2)cc1NC(=O)C1CC(=O)N(Cc2ccccc2)C1 (stereo unspecified)	none
Cc1ccc(CN[C@@H]2CC[C@@]34CCCN3C(=O)CCC[C@H]4C2)cc1	none (no result: DAX1 inh-1, DAX1 inh-2)
O=C(c1ccc(Oc2ccccc2)cc1)c1nc2c(n1O)CCCC2	ssDAF-12 act 1.2
COc1cccc(CN(C)[C@H]2C[C@H]3c4[nH]c5ccccc5c4CCN3C[C@H]2[C@H](C)O)c1OC	none (no result: DAX1 inh-1)
O=C(CCN=C1NS(=O)(=O)c2ccccc21)OCc1nnc(-c2ccccc2)o1	none
COC(=O)c1ccc(S(=O)(=O)N2CCC(NC(=O)Cc3ccccc3)CC2)cc1	none (no result: DAX1 inh-1)
COc1ccc(CCC(=O)Nc2sccc2C#N)cc1	hgDAF-12 ag 12 (no result: DAX1 inh-1)
CSc1ccccc1C(=O)Nc1ccc2c(c1)OCCO2	none
c1ccc(CN2CCN(c3ncnc4sccc34)CC2)cc1	none (no result: DAX1 inh-1, DAX1 inh-2)
Oc1ccccc1N=Nc1ccccc1O	none
COc1ccc(S(=O)(=O)NCC2CCCN(Cc3cccnc3)C2)cc1 (stereo unspecified)	DAX1 inh-1 4.3
COc1cc(/C=N/NC(N)=S)ccc1OCc1ccc(C)cc1	hgDAF-12 ag 11
O=[N+]([O-])c1ccc(OC[C@@H](O)CN2CCC(C(O)(c3ccccc3)c3ccccc3)CC2)c(Cl)c1	none (no result: DAX1 inh-1)
O=C(O)Cn1c(=S)sc2ccccc21	ssDAF-12 act 1.0
C=CCN(C(=O)[C@@H](CCCC)[C@@H](O)c1ccc(C(C)=O)cc1)c1ccccc1	none (no result: DAX1 inh-1)
O=C(O)c1cccc(-n2cc(-c3cccc(C(F)(F)F)c3)cn2)c1	hgDAF-12 ag 12.6
Cc1onc(NC(=O)c2ccc(Cl)cc2Cl)c1Br	hgDAF-12 ag 11
CC(C1=CCCCC1)c1cnn(C)c1 (stereo unspecified)	none (no result: DAX1 inh-1)
CC(c1ccc(F)cc1)n1cc(C(=O)NCCN(C)C)nn1 (stereo unspecified)	DAX1 inh-1 5.5
CCOC(=O)c1ccc(NCc2nc3ccccc3n2C)cc1	ssDAF-12 act 0.9
CCc1c(C)nc2cc(-c3cccc(Br)c3)[nH]n2c1=O	hcDAF12 agonist 6.4, ssDAF-12 act 1.0
O=C(N/N=C/c1ccc(O)cc1)c1csc2c1CCCC2	hgDAF-12 ag 11
CCC1CCCCN1C(=S)NN=C(C)c1ccccn1 (stereo unspecified)	none (no result: DAX1 inh-1)
O=C(COc1ccc(S(=O)(=O)N2CCOCC2)cc1)NCc1ccco1	ssDAF-12 act 1.6
Cc1ccccc1OCC(=O)Nc1ccccc1CO	none
O=C(c1ccccc1C(F)(F)F)N1CCN(S(=O)(=O)c2ccccc2)CC1	DAX1 inh-1 7.5
O=C(COc1ccc(Br)cc1Cl)c1ccc[nH]1	hgDAF-12 ag 13.1
O=C(Nc1ccccc1)c1ccc(-c2ccccc2C(F)(F)F)o1	none
O=C(COC(=O)/C=C/c1ccccc1)Nc1ccc(Cl)cn1	none
Cc1cc(S(=O)(=O)Nc2c(C(=O)O)[nH]c3ccccc23)ccc1F	ssDAF-12 act 1.1
Cc1ccc(Cn2cc(CN3[C@@H](Cc4ccccc4)COc4cc(Br)ccc4S3(=O)=O)nn2)cc1	none (no result: DAX1 inh-1)
COc1cccc(C(=O)NCc2ccc3c(c2)OCO3)c1OC	none
Cc1cc[n+](CC(=O)Nc2nc3ccccc3s2)cc1	ssDAF-12 act 1.9
CN(C)C(=O)c1c([N+](=O)[O-])c(C(C)(C)C)nn1C	none
CCCCNC(=O)c1ccc(NC(=O)C2CCCO2)cc1 (stereo unspecified)	none
Clc1ccc(Cn2ccc3ccccc32)cn1	DAX1 inh-1 6.0
